Bioassay records as filed in PubChem.
PostGolgi yeast = growth inhibition of a yeast mutant, post-Golgi transport screen. 0.9% of 98,000 active. post-Golgi transport phenotypic cell assay. inhibition, % at 10 µM;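 note: yeast cells grown in 1536-well plates; yeast grown about 18 h at 30C before absorbance read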
PostGolgi ctrl = growth of the yeast control strain, post-Golgi counter-screen | efflux-deficient yeast background strain, growth absorbance A615, 16 h | inhibition, % at 10 µM | 5% of 98,000 active | AID 738
Pyk2 oligo antag = blocks oligomerization of human Pyk2 in cells; Q14289; Q293 cells, Pyk2 FERM NanoBiT luminescence; hits give low values; z-score (the deposit names both 25 µM and 10 µM); 0.83% of 99,000 active; AID 1347419;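 active = Z-score of -3 or lower, scaled per plate to the spread of control and sample wells; inactive = z-score above -3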;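 note: negative z-score means lost luminescence so less FERM oligomerization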
Cav32 inh = blocks human Cav3.2 T-type calcium channel; B-score at 10 µM; Cav3.2-expressing cells, Fluo-4 calcium fluorescence FDSS; hits give low values; O95180; 4% of 100,000 active;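 active = single-dose well whose peak fluorescence ratio is a statistical outlier from its plate by either plate-standardised score or position-corrected B-score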
* = called active by the depositor; ! = a repeat was not active. In the library only some 8% were active in any assay of this set; here they are far more common. Cut-off read from the data, not from the text of the source, unless noted: active = inhibition above about 30%; inactive = the rest.

How did CCOC(=O)N1CCN(CC(O)COC2CC(C)CCC2C(C)C)CC1 (stereo not given) do in these assays?
PostGolgi yeast: 1.3; PostGolgi ctrl: 13.9; Pyk2 oligo antag: 0.13; Cav32 inh: -1.61

What do the screens show for `COc1ccc(CCNC(=O)N2c3ccccc3Sc3ccccc32)cc1`?
Pyk2 oligo antag: -2.3; Cav32 inh: -5.92*

Results for O=C1Nc2ccccc2C12OCC(COc1ccc(Cl)cc1)O2 (stereo not given) ?
PostGolgi yeast: -9.0; PostGolgi ctrl: 23.4; Pyk2 oligo antag: -0.88; Cav32 inh: -5.44*

What do the screens show for `FC(F)(F)c1cnc2c(-c3ccc(Cl)cc3Cl)noc2c1`?
PostGolgi yeast: -6.9; PostGolgi ctrl: 10.9; Pyk2 oligo antag: -1.18; Cav32 inh: -0.435

Results for CCc1ccc(N/C(SCc2ccccc2C)=C(/C#N)C(=O)NCc2ccco2)cc1 ?
PostGolgi yeast: 16.8; PostGolgi ctrl: 0.1; Pyk2 oligo antag: -0.45; Cav32 inh: -5.42*

How did CCc1ccccc1NC(=O)C1C(c2ccccc2)C1(Cl)Cl (stereo not given) do in these assays?
PostGolgi yeast: -14.3; PostGolgi ctrl: 6.2; Pyk2 oligo antag: -2.14; Cav32 inh: -7.6*

What do the screens show for `Cc1cccc(C)c1NC(=O)N1CCC(n2c(=O)[nH]c3ccccc32)CC1`?
PostGolgi yeast: -7.5; PostGolgi ctrl: 33.1*; Cav32 inh: 1.29

How did CC(C)c1nc2ccccc2n1CCC(=O)O do in these assays?
PostGolgi yeast: 4.6; PostGolgi ctrl: 0.0; Pyk2 oligo antag: 0.71; Cav32 inh: 0.357

Results for Cc1ccccc1N(C)S(=O)(=O)c1ccc2[nH]cc(C(=O)NCC3CCCO3)c(=O)c2c1 (stereo not given) ?
PostGolgi yeast: -8.5; PostGolgi ctrl: 6.4; Pyk2 oligo antag: -3.17*; Cav32 inh: 0.533

Results for COc1ccc(-c2csc(NC(=O)C3CCCCN3S(=O)(=O)c3ccccc3)n2)cc1 (stereo not given) ?
PostGolgi yeast: 5.6; PostGolgi ctrl: 52.5*; Pyk2 oligo antag: -3.36*; Cav32 inh: -6.15*

What do the screens show for `O=C(NCc1ccco1)C(c1ccco1)N(Cc1cccs1)C(=O)Cn1nnc2ccccc21` (stereo not given)?
Pyk2 oligo antag: -3.82*; Cav32 inh: 0.963

Results for CCOC(=O)c1c(-c2ccccc2)oc2ccc(OC(C)=O)cc12 ?
PostGolgi yeast: -6.8; PostGolgi ctrl: 31.8*; Pyk2 oligo antag: -2.02; Cav32 inh: 0.0316

Results for NC(=O)CC(NC(=O)Cc1ccc(Br)cc1)c1ccc(NCCc2ccccc2F)c([N+](=O)[O-])c1 (stereo not given) ?
Cav32 inh: 0.696

Results for CNC(=O)COC(=O)c1cc(=O)[nH]c2ccccc12 ?
PostGolgi yeast: -7.6; PostGolgi ctrl: -7.3; Pyk2 oligo antag: -0.28; Cav32 inh: 0.151

How did Cn1c(Cl)cnc1C(O)c1ccccc1 (stereo not given) do in these assays?
PostGolgi yeast: 2.1; PostGolgi ctrl: -1.8; Pyk2 oligo antag: -0.12; Cav32 inh: 0.603

What do the screens show for `COc1ccccc1C(=O)Nc1cccc(-c2cn3ccsc3n2)c1`?
PostGolgi yeast: 2.2; PostGolgi ctrl: 38.2*; Cav32 inh: 0.186

Results for CC(C)(C)NC(=O)NC(=O)COC(=O)c1cc(=O)[nH]c2ccccc12 ?
PostGolgi yeast: -24.4; PostGolgi ctrl: 7.8; Pyk2 oligo antag: -3.82*; Cav32 inh: -0.00151

How did Nc1c(S(=O)(=O)c2cccc(Cl)c2)c2nc3ccccc3nc2n1/N=C/c1ccc(O)c(O)c1 do in these assays?
PostGolgi yeast: 6.0; PostGolgi ctrl: -4.2; Cav32 inh: -0.7

How did COCCOc1ccc(C(F)(F)F)cc1NC(=O)COC(=O)c1c(C)noc1C do in these assays?
PostGolgi yeast: 0.6; PostGolgi ctrl: 4.4; Pyk2 oligo antag: -1.95; Cav32 inh: -1.63

Results for CC1=C(C(=O)Nc2ccc(C)cn2)C(c2cnn(C)c2)C2=C(CCCC2=O)N1 (stereo not given) ?
Pyk2 oligo antag: 0.71

What do the screens show for `CCS(=O)(=O)CCSc1nc2ccccc2s1`?
PostGolgi yeast: 0.0; PostGolgi ctrl: 4.7; Pyk2 oligo antag: 0.33; Cav32 inh: -0.836

How did COc1ccc(CN(C(=O)Cc2c[nH]c3ccccc23)C(C(=O)NC2CCCCC2)c2ccc(C)o2)cc1 (stereo not given) do in these assays?
PostGolgi yeast: -11.6; PostGolgi ctrl: -1.5; Pyk2 oligo antag: -1.13; Cav32 inh: -7.27*

Results for CCOC(=O)C1=C(C)N=C2SC(C)C(=O)N2C1c1ccc(C(=O)OC)cc1 (stereo not given) ?
PostGolgi yeast: -4.5; PostGolgi ctrl: -5.2; Pyk2 oligo antag: -0.38; Cav32 inh: -7.5*

Results for COc1ccc(C(=O)COC(=O)C(CCCCN2C(=O)C3C4C=CC(C4)C3C2=O)N2C(=O)C3C4C=CC(C4)C3C2=O)cc1 (stereo not given) ?
Pyk2 oligo antag: -0.67; Cav32 inh: -3.68*

How did Cc1cccc2cc(C#N)c(NCCCn3ccnc3)nc12 do in these assays?
PostGolgi yeast: 39.8*; PostGolgi ctrl: 8.6; Pyk2 oligo antag: -0.35; Cav32 inh: 0.431

Results for Cc1ccc(C)c(N2CCN(C(=O)CCCn3c(=S)[nH]c4cc5c(cc4c3=O)OCO5)CC2)c1 ?
PostGolgi yeast: -0.2; PostGolgi ctrl: 26.9; Pyk2 oligo antag: -1.67; Cav32 inh: -8.56*

Results for COC(=O)[C@@H]1C[C@@]2(O)[C@H](O)[C@H](O)[C@H](O)C[C@H]2N1CC(c1ccccc1)c1ccccc1 ?
Cav32 inh: 1

What do the screens show for `O=C(NCc1ccco1)C(c1ccc(F)cc1)N(CC1CCCO1)C(=O)Cn1nnc2ccccc21` (stereo not given)?
PostGolgi yeast: -7.2; PostGolgi ctrl: -9.8; Pyk2 oligo antag: 1.11; Cav32 inh: -4.91*

What do the screens show for `C/C(=N\NC(=O)C1CC1c1ccccc1)c1cccs1` (stereo not given)?
PostGolgi yeast: -4.3; PostGolgi ctrl: 1.2; Pyk2 oligo antag: -0.13; Cav32 inh: -0.284

What do the screens show for `CC(C)c1nc(SCC(=O)N2c3ccccc3CC2C)c2ccccc2n1` (stereo not given)?
PostGolgi yeast: 11.9; PostGolgi ctrl: 37.0*; Pyk2 oligo antag: -0.18; Cav32 inh: -3.43

Results for Cc1onc(-c2c(F)cccc2Cl)c1C(=O)Nc1cccc2nsnc12 ?
PostGolgi yeast: 2.4; PostGolgi ctrl: 42.0*; Pyk2 oligo antag: -1.01; Cav32 inh: 0.111

What do the screens show for `CC(C)[C@H](N)c1nnc(SC/C=C/c2ccccc2)o1`?
PostGolgi yeast: 6.2; PostGolgi ctrl: 12.6; Pyk2 oligo antag: -0.02; Cav32 inh: -0.0447

What do the screens show for `CCOC(=O)N1CCN(C(=O)CN(Cc2ccccc2)S(=O)(=O)c2ccc(OC)c(C)c2)CC1`?
PostGolgi yeast: -5.0; PostGolgi ctrl: 30.0*; Pyk2 oligo antag: 2.2; Cav32 inh: -0.538

Results for COC(=O)[C@@H]1C[C@H]2CC[C@H](O)C[C@H]2N1Cc1ccc(C(F)(F)F)cc1 ?
Cav32 inh: -0.136

Results for O=C(c1sc2ccccc2c1Cl)N(Cc1ccccc1)C1CCS(=O)(=O)C1 (stereo not given) ?
PostGolgi yeast: -14.7; PostGolgi ctrl: 22.6; Pyk2 oligo antag: -2.49; Cav32 inh: -2.37

Results for Cc1ccc(CNC(=O)Cn2cccc2C(=O)c2ccccc2)cc1 ?
PostGolgi yeast: 26.8; PostGolgi ctrl: -4.3; Pyk2 oligo antag: -0.4; Cav32 inh: -4.89*

Results for Cn1ccnc1SCC(=O)Nc1ccccc1 ?
Pyk2 oligo antag: 0.7; Cav32 inh: 0.0307

Results for CCC(=O)Oc1ccc(C(=O)Nc2ccc3c(c2)C(=O)N(C2CCCCC2)C3=O)cc1 ?
PostGolgi yeast: -3.6; PostGolgi ctrl: 6.8; Pyk2 oligo antag: -2.67; Cav32 inh: -1.27
